This is a sample that favours compounds with a hit; in the whole collection about 3.8% have one here.
ERb SRC1 inh – ER-beta (human) coactivator binding inhibition; inhibition, % at 25.6 µM; Q92731; TR-FRET ER-beta LBD / SRC1-Cy5 peptide binding; receptor agonist-loaded with 1 µM estradiol; hit rate 1.3% among 86,000;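 active = compounds whose percent inhibition of the receptor-coactivator binding signal exceeds about 50% in the single-dose screen, limit read from the data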
Target sequence (Q92731 whole entry, looked up, the tested form may be a part): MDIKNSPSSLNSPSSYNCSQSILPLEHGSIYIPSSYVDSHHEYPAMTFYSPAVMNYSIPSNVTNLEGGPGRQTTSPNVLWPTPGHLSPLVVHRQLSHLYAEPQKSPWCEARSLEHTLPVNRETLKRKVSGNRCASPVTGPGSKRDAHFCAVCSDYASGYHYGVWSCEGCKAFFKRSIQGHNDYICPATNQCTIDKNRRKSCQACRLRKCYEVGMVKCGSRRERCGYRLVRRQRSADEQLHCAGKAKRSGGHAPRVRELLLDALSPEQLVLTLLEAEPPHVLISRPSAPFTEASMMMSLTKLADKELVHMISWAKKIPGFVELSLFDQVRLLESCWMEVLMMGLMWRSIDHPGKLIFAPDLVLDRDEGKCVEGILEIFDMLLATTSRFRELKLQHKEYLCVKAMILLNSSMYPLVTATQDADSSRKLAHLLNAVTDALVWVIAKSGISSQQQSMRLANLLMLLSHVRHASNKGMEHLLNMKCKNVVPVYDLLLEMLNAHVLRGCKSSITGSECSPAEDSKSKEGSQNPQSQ
ERa coact inh – ER-alpha (human) coactivator binding inhibition; P03372; TR-FRET ER-alpha LBD / SRC-1 peptide, estradiol-bound; inhibition, % at 25.6 µM; hit rate 1.7% among 86,000; in the data active = inhibition above about 50%
ERa coact pot – enhances coactivator binding to human estrogen receptor alpha; coactivator binding (% of control), % at 25.6 µM; TR-FRET ERalpha-LBD/SRC-Cy5 coactivator binding, 2 h; 100 = basal binding, no effect; P03372; hit rate 1.3% among 86,000; in the data active = activity above about 200%;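 also: binding measured in presence of low estradiol as agonist stimulus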
Candida biofilm – kills Candida albicans biofilms; hit rate 0.14% among 85,000; C. albicans biofilm + clotrimazole, Alamar Blue; inhibition, % at 6 µM;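 active = inhibition above 20%; inactive = inhibition below 20%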;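 also: preformed 24 hr biofilms exposed to compound for 48 hr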
Smad3 FoxH1 inh – inhibitors of human Smad3 transcription factor binding | P84022 | TR-FRET Smad3/Dy647-FoxH1 peptide binding, europium anti-His | inhibition, % at 25 µM | hit rate 0.29% among 88,000;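 active = compounds that reduce the energy-transfer binding signal between the protein and its labelled peptide by more than half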
Each line names hits and unclear results; the compound was inactive in the other large screens; [ ] = dose if it differs, or a comment.

Cc1ccc(C2C(C#N)=C(N)SC(N)=C2C#N)o1	ERb SRC1 inh 67[fluorescence artefact?]
C/C(N[O-])=C(\C)[N+]([O-])=[Co].CC(=N\[O-])/C(C)=N/[O-].C[CH-][C@@H](C)O.c1ccncc1	Smad3 FoxH1 inh 65.8 (no result: ERb SRC1 inh, ERa coact inh, ERa coact pot, Candida biofilm)
CC(C)(N)C(=O)N[C@@H]1C(=O)N2[C@H]1SC(C)(C)[C@H]2C(=O)O	none (no result: ERb SRC1 inh, ERa coact inh, ERa coact pot, Candida biofilm)
COc1ccc(NC(=O)c2cc3c(-c4ccc(OC)c(OC)c4)nn(C)c3s2)cc1OC	none
NC(N)=N/N=C/c1ccc(C2CCNCC2)cc1	none (no result: ERb SRC1 inh, ERa coact inh, ERa coact pot, Candida biofilm)
COCCN(CCOC)C(=O)c1c[nH]c2ccc(S(=O)(=O)N(C)c3ccc(F)cc3)cc2c1=O	ERa coact inh 53[fluorescence artefact?]
COc1cc2c(cc1OC)-c1cc(NCc3ccccn3)nc(=O)n1CC2	ERa coact pot 513[fluorescence artefact?]
CCOc1ccc2[nH]c(=O)c(=O)[nH]c2c1	ERb SRC1 inh 54, ERa coact inh 52[fluorescence artefact?]
C/C(N[O-])=C(\C)[N+]([O-])=[Rh][Cl].CC(=N\[O-])/C(C)=N/[O-].NC(N)=[SH+]	none (no result: ERb SRC1 inh, ERa coact inh, ERa coact pot, Candida biofilm)
Cc1cc(C)n(-c2ccc(C(=O)Nc3nc4ccccc4s3)cc2)n1	ERa coact pot 208[fluorescence artefact?]
N#CC(C(=O)Nc1ccc(Cl)c(Cl)c1)=C1Nc2ccccc2N1	ERb SRC1 inh 70[fluorescence artefact?], ERa coact inh 79[fluorescence artefact?]
O=C(CSc1nc2ccccc2s1)c1sc2sc3ccccc3[n+]2c1O	Smad3 FoxH1 inh 96 (no result: ERb SRC1 inh, ERa coact inh, ERa coact pot, Candida biofilm)
CC1=C(SCCC#N)S/C(=C2\SC(C)=C(SCCC#N)S2)S1	ERb SRC1 inh 53, ERa coact inh 81
COC(=O)c1ccc(CC(=O)c2c(C)cc(O)cc2O)o1	ERb SRC1 inh 52
COc1ccc(Cn2c(C)c(C)c(C#N)c2NC(=O)Nc2cccc(C)c2)cc1	ERb SRC1 inh 50, ERa coact inh 70[fluorescence artefact?]
N#Cc1c(NC(=O)CSc2ncccn2)oc(-c2ccccc2)c1-c1ccccc1	ERa coact inh 59.9
O=C(O)c1oc(C(=O)O)c(C(=O)O)c1C(=O)O	none (no result: ERb SRC1 inh, ERa coact inh, ERa coact pot, Candida biofilm)
CCN1C(=O)c2ccc(C(=O)Nc3nccs3)cc2C1=O	none
COC(=O)Oc1c(Br)c(=O)oc2ccccc12	ERa coact inh 64
COc1ccc(CC(=O)Nc2ccc(-c3noc(-c4ccc(Cl)cc4)n3)cc2)cc1	ERa coact inh 66.3
CC(=NCC(=O)O)c1ccccc1	none (no result: ERb SRC1 inh, ERa coact inh, ERa coact pot, Candida biofilm)
Cc1cc(=O)[nH]c(SCC(=O)NCc2ccco2)n1	ERb SRC1 inh 66
Cc1nc2c(ccc3nc(NC(=O)c4ccc5c(c4)OCCO5)sc32)s1	ERb SRC1 inh 58[fluorescence artefact?], ERa coact inh 75[fluorescence artefact?], ERa coact pot 201[fluorescence artefact?]
CC(Oc1ccc(Cl)cc1Cl)C(=O)NC1CCSC1=O (centres undefined)	none
O=C(c1noc2c1CCCCC2)N1CCN(C(c2ccccc2)c2ccccc2)CC1	none
CCCC(=O)Nc1cccc(NC(=O)CN2CCN(c3ccccc3OC)CC2)c1	ERa coact inh 99[fluorescence artefact?]
O=C(CSCC(=O)NCc1ccco1)NCc1ccco1	none
COc1cccc(OCc2nnc(SCC(=O)NCc3ccco3)n2CCc2ccccc2)c1	ERa coact inh 57
Clc1ccccc1-c1nn2c(-c3ccncc3)nnc2s1	none
O=c1ccc(/C=C/c2ccccc2)nn1Cc1ccccc1Cl	none
CCN1CCn2c3c(c4cc(C)ccc42)CCCC31 (centres undefined)	ERb SRC1 inh 56[fluorescence artefact?]
CCCn1nc(C(=O)OCC(=O)c2ccc3c(c2)NC(=O)CO3)c2ccccc2c1=O	ERa coact inh 73
CCOC(=O)c1ccc(CC(=O)c2ccc(O)cc2O)o1	none
O=C(Nc1ccc(N2CCOCC2)cc1)c1ccc2nc(-c3ccco3)c(-c3ccco3)nc2c1	ERb SRC1 inh 50[fluorescence artefact?], ERa coact inh 80[fluorescence artefact?]
Cc1ccc(N(Cc2ccccc2F)S(C)(=O)=O)cc1C	none
Cc1ccc(-c2cc(C(=O)NCCCn3ccnc3)c3cc(Br)ccc3n2)o1	ERa coact inh 88[fluorescence artefact?]
COc1ccc(NC(=O)C2CCCO2)cc1OC (centres undefined)	Smad3 FoxH1 inh 71.5
N#Cc1c(N)nc(SCC(=O)NC2CCCCC2)c(C#N)c1-c1ccc(Cl)cc1	ERb SRC1 inh 51[fluorescence artefact?], ERa coact inh 66[fluorescence artefact?]
O=C(Nc1cnn(C23CC4CC(CC(C4)C2)C3)c1)c1cnn2c(C(F)(F)F)cc(-c3ccco3)nc12	ERb SRC1 inh 60, ERa coact inh 81
CC(=O)N1CCn2c3c(c(=O)c4cc(C)ccc42)CCC31 (centres undefined)	none
CN(CC(=O)NC(=O)NCc1ccco1)Cc1nc2ccccc2c(=O)[nH]1	ERa coact inh 61
Cc1cc(C(=O)OCC(=O)c2ccc(Br)s2)no1	ERa coact inh 58.0
CN(/N=C/c1cccnc1)c1cnn(-c2ccc(F)c(Cl)c2)c(=O)c1Cl	ERa coact inh 61
COc1ccc(Nc2nc(N3CCCC3)c3ccccc3n2)cc1	ERa coact inh 68[fluorescence artefact?]
O=C(Nc1ccc2c(c1)nc1n2CCSC1)c1ccco1	ERb SRC1 inh 61[fluorescence artefact?], ERa coact inh 80
O=C(O)[C@@H]1O[C@H]1C(=O)O	none (no result: ERb SRC1 inh, ERa coact inh, ERa coact pot, Candida biofilm)
CCNc1cc2n(c(=O)n1)CCc1cc(OC)c(OC)cc1-2	none
Nc1ncnc2c1ncn2[C@H]1O[C@@H](CO)[C@H](O)[C@H]1N	none (no result: ERb SRC1 inh, ERa coact inh, ERa coact pot, Candida biofilm)
C[C@@]12CC[C@H]3c4ccc(OP(=O)(O)O)cc4CC[C@@H]3[C@H]1CCC2=O	none (no result: ERb SRC1 inh, ERa coact inh, ERa coact pot, Candida biofilm)
Clc1ccc(CSc2ncnc3c2ncn3[C@@H]2CCCCO2)cc1	none (no result: ERb SRC1 inh, ERa coact inh, ERa coact pot, Candida biofilm)
CCN(CC)C(=O)CSc1nc(N)c(C#N)c(-c2cccs2)c1C#N	ERa coact pot 221[fluorescence artefact?]
COc1cccc2c1[C@H](CO)N1[C@H](C#N)[C@H]3C[C@@H](C(=O)O)[C@@H]([C@@H]1C2)N3C	none (no result: ERb SRC1 inh, ERa coact inh, ERa coact pot, Candida biofilm)
COc1ccc(-c2nn(C)c3sc(C(=O)NCc4ccco4)cc23)cc1OC	ERb SRC1 inh 59[fluorescence artefact?], ERa coact inh 80[fluorescence artefact?]
CCC(=O)Nc1cccc(NC(=O)CN2CCN(c3ccccc3OC)CC2)c1	none
CC(C)Oc1cc(O)c2c(c1)OCC=C2CCC(=O)O	none (no result: ERb SRC1 inh, ERa coact inh, ERa coact pot, Candida biofilm)
O=C(Cc1ccccc1)Nc1nc(=O)c2ccccc2s1	none
CSc1nc2ccc3nc(NC(=O)c4cccs4)sc3c2s1	ERb SRC1 inh 79.3[fluorescence artefact?], ERa coact inh 69.4[fluorescence artefact?]
c1ccc(-c2nn3c(-c4ccncc4)nnc3s2)nc1	ERa coact inh 58[fluorescence artefact?]
O=S(=O)(O)c1ccc(NN(c2c(O)ccc3ccccc23)S(=O)(=O)O)cc1	Smad3 FoxH1 inh 99 (no result: ERb SRC1 inh, ERa coact inh, ERa coact pot, Candida biofilm)
CCCc1cc(C(=O)OC)c(NC(=O)c2cc(C)on2)s1	none (no result: Candida biofilm)
CCC(=O)/C=C1/Sc2ccccc2N1CC	none
COc1ccc(CC(=O)Nc2ccc(-c3noc(-c4cc(OC)c(OC)c(OC)c4)n3)cc2)cc1	none
COc1ccc(C(C)=O)cc1COC(=O)c1c(C)noc1C	none
COc1ccc2c(Cl)c(C(=O)NCCCn3ccnc3)sc2c1Cl	ERa coact pot 276
c1coc(-c2nc(-c3ccco3)c(-c3ccco3)nc2-c2ccco2)c1	ERb SRC1 inh 85.5[fluorescence artefact?], ERa coact inh 87.0[fluorescence artefact?]
O=C(c1noc2c1CCCC2)N1CCN(C(c2ccccc2)c2ccccc2)CC1	ERa coact pot 240
Cc1ccc(OCC(=O)Nc2ccc(N3CCCC3)cc2)cc1C	ERb SRC1 inh 82[fluorescence artefact?], ERa coact inh 99[fluorescence artefact?]

High-throughput results: PubChem BioAssay, several laboratories
